PubChem BioAssay AID2384 (Southern Research Specialized Biocontainment Screening …, 2010)
Among all 2,300 compounds or so, about 1,100 (48%) were called active. The set was probably picked from earlier hits. This is one part of the list. Results with a measured potency or affinity are listed apart. Unmarked numbers belong to inactive results. How the calls were made is not given here.

Test: S. typhi counter-screen signal inhibition – fluorescence, 4 h, counter-screen for PhoP regulon inhibitor project, dose response (AID 2384)
Settings: S. typhi GFP reporter counter-screen; series mostly up to 150 µM

Structure (SMILES) | inhibition
O=C(Cn1c(=O)oc2ccccc21)N1CCN(c2ccc(N3CCOCC3)nn2)CC1 | inactive
CCn1c(SCC(=O)Nc2oc(-c3ccccc3)c(-c3ccccc3)c2C#N)nnc1-c1ccco1 | inactive
O=C(O)Cn1c(=O)c2c3c(sc2n(Cc2ccccc2F)c1=O)CCCC3 | inactive
Cc1cc(N2CCCCC2)c(F)cc1[N+](=O)[O-] | inactive
O=C1CCCC(=O)N1c1ccc(N2CCOCC2)c([N+](=O)[O-])c1 | inactive
Cc1cnc(NC(=O)CN2C(=O)C3CC=CCC3C2=O)s1 (centres undefined) | inactive
O=C(Nc1ccccc1)c1ccc2nsnc2c1 | inactive
Cc1ccccc1N1C(N)=NC(N)=NC1(C)C | inactive
COC(=O)C(NC(C)=O)(Nc1nc2c(s1)CCCC2)C(F)(F)F (centres undefined) | inactive
Cc1[nH]c2ccccc2c1/C=C/c1nc2ccccc2c(=O)[nH]1 | inactive
CCOC(=O)CSc1nc(-c2ccccc2)nc2ccccc12 | inactive
COc1ccc(Nc2nnc(SCC3CCCO3)s2)cc1 (centres undefined) | inactive
c1ccc2oc(-c3csc(NCC4CCCO4)n3)cc2c1 (centres undefined) | inactive
COc1ccc(Cn2c(=N)c(C(=O)NCC3CCCO3)cc3c(=O)n4ccccc4nc32)cc1 (centres undefined) | inactive
COc1ccccc1Nc1nc(NCC2CCCO2)c2ccccc2n1 (centres undefined) | inactive
O=S(=O)(c1ccccc1)c1nc(-c2cccs2)oc1NCC1CCCO1 (centres undefined) | inactive
COc1ccc(CCn2c(=N)c(C(=O)NCC3CCCO3)cc3c(=O)n4ccccc4nc32)cc1 (centres undefined) | inactive
CC(=O)c1cccc(CN2CCN(C3CCCC3)C(CCO)C2)c1 (centres undefined) | inactive
CCCC1(c2ccccc2)NC(=O)N(CC(=O)Nc2ccccc2C(F)(F)F)C1=O (centres undefined) | inactive
Cc1cccn2c(=O)c3cc(C(=O)NCC4CCCO4)c(=N)n(C4CCCC4)c3nc12 (centres undefined) | inactive
O=C(NCC1CCCO1)c1cc2ccccc2oc1=O (centres undefined) | inactive
Cc1oc2nc(SCCCC(=O)NCCCO)nc(N)c2c1C | inactive
Cc1c(C(=O)O)c(-c2ccccc2)nn1-c1ccccc1 | inactive

Structure (SMILES) | inhibition
CCN(CC)C(=O)CNC(=O)Cc1ccc(Cl)cc1 | inactive
O=C1c2ccccc2C(=O)N1CCCP(=O)(O)CCc1ccccc1 | inactive
COc1ccc(N2CCN(C(CNC(=O)c3ccc4c(c3)OCO4)c3ccco3)CC2)cc1 (centres undefined) | inactive
COc1ccc(/C=N/NC(=O)c2ccc3c(c2)OCO3)cc1 | inactive
O=C(N/N=C\c1ccc(F)cc1)c1ccc(F)cc1 | inactive
CCCCN1/C(=C/c2cccc[n+]2C)Sc2cc(NC(C)=O)ccc21 | inactive
O=C(CSc1nc2ccccc2o1)c1cc2ccccc2oc1=O | inactive
CC(Sc1nc2ccccc2o1)C(=O)O (centres undefined) | inactive
Cc1c(CC(=O)N2CCC(C(N)=O)CC2)c(=O)oc2cc3c(cc12)CCC1(CCCCC1)O3 | inactive
O=C(/C=C/c1c(F)cccc1Cl)N1CCOCC1 | inactive
CC1CCN(C(=O)COc2ccc(Nc3ccccc3)cc2)CC1 | inactive
COc1ccc2nc(Nc3ccccc3)sc2c1 | inactive
Cc1cc(N/N=C/c2ccc(F)cc2)nc(NCc2ccccc2)n1 | inactive
CCCCNC(=S)Nc1ccc([N+](=O)[O-])cc1 | inactive
O=C(Nc1ccc(N2CCOCC2)cc1)C1CCN(S(=O)(=O)c2ccccc2F)CC1 | inactive
CCn1cc(C(=O)NCc2ccc3c(c2)OCO3)c(=O)c2cc(F)c(N3CCN(C(=O)c4ccco4)CC3)cc21 | inactive
CCn1cc(C(=O)N[C@@H](C)C(=O)OC)c(=O)c2cc3c(cc21)OCO3 | inactive
CCN(CC)S(=O)(=O)c1ccc2c(c1)c(C(=O)O)cn2C | inactive
O=C(c1cc2c(s1)-c1ccccc1OC2)N1CCc2ccccc2C1 | inactive
Nc1c(-c2ccccc2)sc2ccc3ccccc3[n+]12 | inactive
CN(Cc1ccccc1)S(=O)(=O)c1csc(C(N)=O)c1 | inactive
Cc1cccc(NC(=O)c2ccccc2Br)n1 | inactive
Cc1ccc(C(C)C)c(OCCNC(=O)c2ccccc2O)c1 | inactive

Structure (SMILES) | inhibition
CN1C(=O)c2ccc(NC(=O)C3CCCCC3)cc2C1=O | inactive
CC(=O)c1c(C)[nH]c(C(=O)OCC(=O)NCC(C)C)c1C | inactive
Cc1ccc(NC(=S)NCc2cccs2)cc1 | inactive
O=C(O)CCSCc1ccccc1F | inactive
O=C(NCCc1ccncc1)Nc1ccc(Cl)c(Cl)c1 | inactive
Cc1cc2cc(CNC(=O)C(C)Oc3ccccc3)ccc2n1C (centres undefined) | inactive
COC(=O)c1cccc(C(=O)N2CCCC(CCC(=O)N(C)CCc3ccccn3)C2)c1 (centres undefined) | inactive
COc1cccc(CNc2nn[nH]n2)c1OC | inactive
Fc1ccc(NC(=S)NCc2ccccc2Cl)cc1 | inactive
COc1ccccc1CNC(=O)COC(=O)CCC(=O)c1cccs1 | inactive
Cc1cc(=O)oc2cc(OCC(=O)NC3CCCC3)ccc12 | inactive
CSc1cccc(NC(=O)/C=C/c2ccco2)c1 | inactive
COc1cccc(C(=O)Nc2cccc(SC)c2)c1 | inactive
CC(C)CCNC(=O)c1cc2c(s1)-c1ccccc1S(=O)(=O)C2 | inactive
COC(=O)c1ccc(CSc2nc3ccccc3c(=O)n2-c2ccc(OC)c(OC)c2)o1 | inactive
Cc1[nH]nc2c1C1(CCC3(CC1)OCCO3)C(C#N)=C(N)O2 | inactive
Cc1ccsc1/C=N\NC(=O)c1ccc2c(c1)OCO2 | 29.4% [at 18.8 µM]
Cc1ccc2cc(-c3noc(C4CCCO4)n3)c(=O)[nH]c2c1 (centres undefined) | inactive
Cc1[nH]c(=O)[nH]c(=O)c1S(=O)(=O)N1CCCC(C(=O)NCc2ccc3c(c2)OCO3)C1 (centres undefined) | inactive
CCc1cccc2c(C=C(C#N)C#N)cn(CC(=O)N3CCCCCC3)c12 | inactive
N#Cc1c(/N=C/c2cccs2)sc2c1CCCCC2 | inactive
Cc1nc(NC2=NCN(CCCN3CCOCC3)CN2)nc2c(C)cccc12 | inactive
COc1cccc(CNC(=O)C2CCN(S(=O)(=O)c3ccc(C)cc3)CC2)c1 | inactive

Structure (SMILES) | inhibition
COc1cccc(NC(=O)CN(C)C(C)C(=O)Nc2ccc(S(=O)(=O)N3CCOCC3)cc2)c1 (centres undefined) | inactive
Nc1nc(SCC(=O)Nc2ccc3c(c2)CCC3)n[nH]1 | inactive
CC(C)Cc1c(O)nc(SCC(=O)Nc2ccc3c(c2)CCC3)[nH]c1=O | inactive
N#CC(C(=O)C12CC3CC(CC(C3)C1)C2)c1nc2ccccc2[nH]1 (centres undefined) | inactive
CC(=O)c1ccc(NC(=S)NC(NC(=O)c2ccco2)C(Cl)(Cl)Cl)cc1 (centres undefined) | inactive
Cc1nn(-c2nc3ccccc3[nH]2)c(N)c1-c1ccccc1 | inactive
CC(C)SCc1nc2ccccc2[nH]1 | inactive
COc1cccc(CNS(=O)(=O)c2ccc3c(c2)NC(=O)CS3)c1 | inactive
O=C(O)CC12CC3CC(C1)CC(n1ncc(NCC4CCCO4)c(Cl)c1=O)(C3)C2 (centres undefined) | inactive
Cc1ccc(NC2=C(Cl)C(=O)OC2OC(=O)c2ccco2)c(C)c1 (centres undefined) | inactive
O=C(NCc1nc2ccccc2[nH]1)c1ccc([N+](=O)[O-])cc1 | inactive
CN(C)C(CNc1ccc([N+](=O)[O-])cc1C#N)c1ccccc1 (centres undefined) | inactive
COc1ccc(C2=NN3C(C2)c2ccccc2OC3c2cccs2)cc1 (centres undefined) | inactive
CCS(=O)(=O)N1CCN(C2CCC(c3ccccc3)CC2)CC1 (centres undefined) | inactive
CNS(=O)(=O)c1cc(OC)ccc1OC | inactive
NC(=O)c1cc(C(=O)c2cccc(Cl)c2Cl)c[nH]1 | inactive
CCOC(=O)COn1c(=O)c(-c2cccs2)[n+]([O-])c2ccccc21 | inactive
CCOc1ccc(N2C(=O)S/C(=C\c3ccc(O)c(OC)c3)C2=O)cc1 | inactive
c1ccn(-c2ccc(-c3ccn[nH]3)cc2)c1 | inactive
CC(=O)Nc1nc(C)c(-c2csc(Nc3ccc(O)cc3)n2)s1 | inactive
Cc1cc(C)c[n+](CC(=O)c2ccc(NC(=O)c3ccccc3)cc2)c1 | inactive
Cc1cc(NS(=O)(=O)c2ccc(Nc3nc(-c4sc(NC(=O)c5ccccc5)nc4C)cs3)cc2)no1 | inactive
CC(C)(C)n1nc2c(c1NC(=O)c1ccccc1)CS(=O)(=O)C2 | inactive

Structure (SMILES) | inhibition
Clc1ccc(Cn2cc(Br)cn2)cc1Cl | inactive
COC(=O)Cn1c(=O)c(C)nc2ccccc21 | inactive
COCCn1nnnc1C(c1cccc(OC)c1OC)N1CCN(C2CCCCC2)CC1 (centres undefined) | inactive
COc1cc2[nH]c(=O)n(Cc3ccc(C(=O)N4CCC(N5CCCCC5)CC4)cc3)c(=O)c2cc1OC | inactive
O=C1c2cccnc2C(=O)N1c1ccccc1-c1ccccc1 | inactive
CC(C)(C)c1ccc(C(=O)NNC(=O)Cc2ccccc2)cc1 | inactive
O=C(c1cccs1)N1CCN(S(=O)(=O)c2ccccc2)CC1 | inactive
CC(C)(C)n1nc2c(c1NC(=O)c1cccs1)CS(=O)C2 (centres undefined) | inactive
CCc1ccccc1NC(=S)N(Cc1cccc(C)c1)c1cccnc1 | inactive
N=c1sc2c(n1Cc1ccccc1)CCCC2 | inactive
N#Cc1c(-c2ccccc2)ccn(Cc2cccc(Cl)c2)c1=O | inactive
Nc1nc2n(n1)C(c1ccco1)CC(c1ccc(Cl)c(Cl)c1)N2 (centres undefined) | inactive
Cc1ccc2nc3c(c(N)c2c1)CCN3C | inactive
O=C(CSc1nnnn1C1CCCCC1)N1CCCC1 | inactive
Cc1cc(C)nc(NS(=O)(=O)c2ccc(N3C(=O)C4CC=C(Cl)CC4C3=O)cc2)n1 (centres undefined) | inactive
COC(=O)Cc1ccc(NC(=S)NCc2ccc(Cl)cc2)cc1 | inactive
O=S(=O)(Nc1ncccn1)c1ccc(NC(=S)Nc2ccc(Cl)cc2)cc1 | inactive
Cc1ccc(NC(=O)C(=O)NCc2ccncc2)cc1 | inactive
Fc1cccc(NC(=S)NCc2ccc(Cl)cc2)c1 | inactive
CCOc1ccccc1NC(=O)Nc1ccncc1 | inactive
CCNC(=S)Nc1cccc(S(=O)(=O)Nc2ccccc2OC)c1 | inactive
Cc1ccc(S(=O)(=O)N(Cc2n[nH]c(=S)n2-c2ccccc2)c2ccccc2)cc1 | inactive
